Results on eleven compounds are retold here after PubChem BioAssay (NCATS).

A short description of assay [1]: qHTS Assay for Identification of Small Molecule Antagonists for NFkB Signaling Pathway (AID 895; active = well fitted inhibition curve with a large enough effect in the signal ratio, with a control signal flat, not every such curve was filed as active; inconclusive = small, poorly fitted or top-dose-only effect, or effect the other way, or a change in a side signal; the % refers to the signal ratio; also: % is scaled to controls: 0 for no effect and ±100 for the full control effect). In outline:
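ME-180 NFkB-bla cells (beta-lactamase under NFkB response element), plated overnight, treated with compound then 10 pM TNF alpha (about EC50) for 5 hrs at 37 C. LiveBLAzer FRET read at 460/530 nm emission, 405 nm excitation.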
(qHTS replaces the single test concentration by a dilution series.)

In assay [2] the target is Muscarinic acetylcholine receptor M1 (Rattus norvegicus) (UniProt P08482). The experiment in a line: qHTS Assay for Antagonists of Acetylcholine Muscarinic M1 Receptor: Measurement of IP-One Response (AID 944). Also: nearly all actives have a fitted effect of over 75% in size. Also: potency is read from the fitted curve at half-maximal effect. An outline of the steps: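 Antagonism was measured as loss of carbachol-driven (EC80) IP1 accumulation in CHO cells carrying rat M1, using a homogeneous IP-One TR-FRET kit read at 620 and 665 nm.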
Chain of Muscarinic acetylcholine receptor M1 (Rattus norvegicus) (P08482 whole entry, looked up): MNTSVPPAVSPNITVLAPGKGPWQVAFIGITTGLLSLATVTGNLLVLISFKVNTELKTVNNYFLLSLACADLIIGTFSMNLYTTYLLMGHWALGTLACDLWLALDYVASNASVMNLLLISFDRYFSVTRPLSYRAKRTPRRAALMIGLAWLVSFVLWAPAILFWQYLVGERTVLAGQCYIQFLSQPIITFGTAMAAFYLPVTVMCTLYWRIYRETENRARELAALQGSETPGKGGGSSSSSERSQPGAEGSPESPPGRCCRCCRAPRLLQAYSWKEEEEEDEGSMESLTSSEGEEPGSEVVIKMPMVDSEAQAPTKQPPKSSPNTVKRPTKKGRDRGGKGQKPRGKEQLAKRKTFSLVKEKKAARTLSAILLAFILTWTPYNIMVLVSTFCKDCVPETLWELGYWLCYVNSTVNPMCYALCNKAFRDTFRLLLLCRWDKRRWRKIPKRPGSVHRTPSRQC

Assay [3] has the same target. In words: qHTS Assay for Antagonists of Acetylcholine Muscarinic M1 Receptor: Kinetic Measurement of Intracellular Calcium Response (AID 943). Also: nearly all actives have a fitted effect of over 75% in size. Also: potency is read from the fitted curve at half-maximal effect. In outline: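 Quantitative HTS in CHO-M1 (rat receptor) cells: 10 min compound exposure ahead of 100 nM carbachol, Fluo-4 fluorescence followed 4 min, value expressed as peak-to-basal ratio.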
For assay [4], the target named is Estrogen receptor (Homo sapiens) (UniProt P03372). In words: qHTS assay for small molecule antagonists of estrogen receptor alpha signaling (AID 588513; active = well fitted curve in the direction sought with a large enough effect in the signal ratio, with a control signal flat, not every such curve was filed as active; inconclusive = small, poorly fitted or top-dose-only effect, or effect the other way, or a change in a side signal; inactive = no such curve, though single readings can be large or run the other way; the % refers to the signal ratio; also: potency is read from the fitted curve at half-maximal effect). An outline of the steps: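 Beta-lactamase reporter, antagonist mode, HEK 293 GripTite cells; 0.5nM E2 stimulus, 18 h, 37 C; CCF4 dye 2 h RT; fluorescence. IC50 and efficacy from Hill fits, normalized to E2 and DMSO.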
Chain of Estrogen receptor (Homo sapiens) (P03372 whole entry, looked up): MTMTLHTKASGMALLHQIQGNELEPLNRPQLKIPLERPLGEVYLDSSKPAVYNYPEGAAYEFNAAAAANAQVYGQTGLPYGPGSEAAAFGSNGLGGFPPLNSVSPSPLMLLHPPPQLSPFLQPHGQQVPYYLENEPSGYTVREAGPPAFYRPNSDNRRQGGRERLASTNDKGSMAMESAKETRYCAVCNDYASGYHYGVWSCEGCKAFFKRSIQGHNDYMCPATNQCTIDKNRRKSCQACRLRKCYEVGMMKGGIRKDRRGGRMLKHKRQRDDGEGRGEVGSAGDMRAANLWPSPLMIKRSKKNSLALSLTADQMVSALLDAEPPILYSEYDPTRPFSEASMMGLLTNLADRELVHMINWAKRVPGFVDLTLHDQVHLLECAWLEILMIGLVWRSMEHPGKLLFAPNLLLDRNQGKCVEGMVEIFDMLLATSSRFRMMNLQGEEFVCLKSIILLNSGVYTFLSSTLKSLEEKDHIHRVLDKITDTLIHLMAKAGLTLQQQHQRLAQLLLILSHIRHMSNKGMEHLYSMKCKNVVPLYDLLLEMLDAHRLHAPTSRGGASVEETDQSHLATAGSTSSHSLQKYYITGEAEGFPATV

The target is the same in assay [5]. In words: qHTS assay for small molecule agonists of estrogen receptor alpha signaling (AID 588514; calls by dose curve;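 also: 0% = vehicle only and 100% = reference agonist; nearly all actives have a fitted effect of over 70% in size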). An outline of the steps:
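Fluorescence from CCF4 cleavage reports ER-alpha-driven beta-lactamase expression in HEK 293 cells treated 18 hrs at 37 C. Data normalized to 17-beta-estradiol (20 nM) and DMSO, fitted to Hill equation.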

In assay [6] the target is Peroxisome proliferator-activated receptor delta (Homo sapiens) (UniProt Q03181). In words: qHTS assay for small molecule agonists of peroxisome proliferator-activated receptor delta signaling (AID 588534; calls by dose curve;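 also: 0% = DMSO basal wells and 100% = positive control agonist at 10 µM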). An outline of the steps:
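EC50 and efficacy values derive from Hill fits of a concentration series in a beta-lactamase reporter cell assay. Exposure is 18 hrs at 37 C, with CCF4 fluorescence as the readout.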

The target of assay [7] is Peroxisome proliferator-activated receptor gamma (Homo sapiens) (UniProt P37231). In words: qHTS assay for small molecule antagonists of peroxisome proliferator-activated receptor gamma signaling (AID 588537; active = well fitted inhibition curve with a large enough effect in the signal ratio, with a control signal flat, not every such curve was filed as active; inconclusive = small, poorly fitted or top-dose-only effect, or effect the other way, or a change in a side signal; the % refers to the signal ratio;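 also: reporter cells co-stimulated with 50 nM rosiglitazone agonist during compound treatment; % of control where 0% means no effect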). An outline of the steps: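 Read-out: CCF4 fluorescence (ex 405, em 460/530 nm) after 2 h at RT. Cells were HEK293 carrying a UAS-bla reporter and treated 16 h at 37 C with compound plus rosiglitazone (50 nM final). Normalized to rosiglitazone and DMSO.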
Chain of Peroxisome proliferator-activated receptor gamma (Homo sapiens) (P37231 whole entry, looked up): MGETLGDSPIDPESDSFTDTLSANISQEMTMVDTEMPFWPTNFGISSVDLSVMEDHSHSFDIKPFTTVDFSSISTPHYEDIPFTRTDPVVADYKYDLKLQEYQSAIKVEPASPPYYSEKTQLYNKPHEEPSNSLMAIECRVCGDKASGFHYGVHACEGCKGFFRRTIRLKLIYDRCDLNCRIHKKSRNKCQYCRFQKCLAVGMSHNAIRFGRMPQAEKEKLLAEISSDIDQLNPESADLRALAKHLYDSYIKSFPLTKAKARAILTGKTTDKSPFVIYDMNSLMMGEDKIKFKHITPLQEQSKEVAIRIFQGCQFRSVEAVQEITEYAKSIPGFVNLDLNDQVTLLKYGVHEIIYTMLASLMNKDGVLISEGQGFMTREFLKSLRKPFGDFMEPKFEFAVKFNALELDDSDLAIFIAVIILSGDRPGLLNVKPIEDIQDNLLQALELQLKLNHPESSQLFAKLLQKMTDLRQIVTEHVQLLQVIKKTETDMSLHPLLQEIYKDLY

For assay [8], the target named is Vitamin D3 receptor (Homo sapiens) (UniProt P11473). In words: qHTS assay for small molecule agonists of vitamin D receptor signaling (AID 588543; calls by dose curve;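 also: 0% = DMSO basal and 100% = reference agonist control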). In outline: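 β-lactamase reporter, VDR-UAS-bla HEK293T, agonist mode. Cells plated 5 h at 37 °C, compound titration 16 h at 37 °C, CCF4 dye 2 h RT, ratio 460/530 nm. Hill fit → EC50, efficacy vs 50 nM 1α,25-(OH)2D3.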
Chain of Vitamin D3 receptor (Homo sapiens) (P11473 whole entry, looked up): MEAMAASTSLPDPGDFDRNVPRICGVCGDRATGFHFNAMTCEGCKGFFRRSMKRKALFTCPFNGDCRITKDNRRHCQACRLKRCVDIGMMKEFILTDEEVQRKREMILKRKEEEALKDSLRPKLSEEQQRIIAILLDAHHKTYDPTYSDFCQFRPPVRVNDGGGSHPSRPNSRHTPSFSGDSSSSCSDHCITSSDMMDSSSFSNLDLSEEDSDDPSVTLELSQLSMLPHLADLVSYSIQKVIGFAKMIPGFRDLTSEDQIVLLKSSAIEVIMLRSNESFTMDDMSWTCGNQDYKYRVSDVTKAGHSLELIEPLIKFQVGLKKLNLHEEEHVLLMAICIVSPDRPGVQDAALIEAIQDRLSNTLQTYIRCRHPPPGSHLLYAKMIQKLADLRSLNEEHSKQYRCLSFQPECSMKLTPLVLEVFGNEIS

Assay [9] is described as follows: qHTS assay for small molecule antagonists of retinoid X receptor alpha signaling (AID 588546).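 Also: cells stimulated with 9-cis-retinoic acid as agonist; % is scaled to controls: 0 for no effect and ±100 for the full control effect.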 Particulars: HEK293T RXRa-UAS-bla, beta-lactamase ratio, antagonist mode; measured here: W530 green channel, cytotoxicity proxy. An outline of the steps:
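Beta-lactamase reporter inhibition, read as CCF4 fluorescence ratio (ex 405, em 460/530 nm) after 2 h at RT. HEK293T UAS-bla cells, 2500/well, were stimulated with 9-cis-RA at 500 or 100 nM final alongside test compound for 18 h at 37 C.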

Assay [10] deals with Thyroid hormone receptor beta (Homo sapiens) (UniProt P10828). In words: qHTS assay for small molecule antagonists of thyroid hormone receptor beta signaling (AID 588547; active = well fitted inhibition curve with a large enough effect in the signal ratio, with a control signal flat, not every such curve was filed as active; inconclusive = small, poorly fitted or top-dose-only effect, or effect the other way, or a change in a side signal; the % refers to the signal ratio;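 also: cells stimulated with 0.4 nM T3 agonist during compound exposure; series mostly up to about 77 µM; % is scaled to controls: 0 for no effect and ±100 for the full control effect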). Particulars: TR-UAS-bla HEK293, beta-lactamase ratio, antagonist mode, 18 h. In outline:
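TR-UAS-bla GripTite HEK293 cells in 2% charcoal/dextran FBS medium; compounds 0.59 nM to 92 uM with T3 at 0.4nM final, 18 h at 37 C. Beta-lactamase read by CCF4 fluorescence (460/530 nm); Hill fits gave IC50 and efficacy.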

The nature of assay [11]: qHTS assay for small molecule agonists of the antioxidant response element (ARE) signaling pathway (AID 651741; active = well fitted activation curve with a large enough effect in the signal ratio; inconclusive = small, poorly fitted or top-dose-only effect, or effect the other way, or a change in a side signal; the % refers to the signal ratio; also: potency is read from the fitted curve at half-maximal effect; as to activation: % of control where 0% means no effect). In outline: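 HepG2 ARE-bla reporter cells, 2,000/well; 5 h settle at 37 C/5% CO2; compound pin transfer (23 nL, DMSO); 16 h at 37 C; LiveBLAzer B/G FRET substrate, 2 h RT; fluorescence intensity read.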
Assay [12] can be described thus: qHTS assay for small molecule activators of the p53 signaling pathway (AID 651743; active = well fitted activation curve with a large enough effect in the signal ratio, not every such curve was filed as active; inconclusive = small, poorly fitted or top-dose-only effect, or a change in a side signal; the % refers to the signal ratio; also: potency is read from the fitted curve at half-maximal effect; as to activation: series mostly up to about 92 µM; % of control where 0% means no effect). Particulars: HCT-116 p53RE-bla, beta-lactamase FRET ratio, 16 h; activation: stronger effect = higher value. An outline of the steps: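 Reporter: beta-lactamase driven by p53 response elements, stably integrated in HCT-116 cells. Cells seeded at 4,000/well, 5 h preincubation, compound (DMSO) 16 h at 37 C; B/G FRET substrate 2 h RT; fluorescence intensity read.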

Assay [13] is described as follows: qHTS assay for small molecule activators of the nuclear factor-kappa B (NF-kB) signaling pathway (AID 651749; active = well fitted activation curve with a large enough effect in the signal ratio; inconclusive = small, poorly fitted or top-dose-only effect, or a change in a side signal; the % refers to the signal ratio; also: series mostly up to about 77 µM; % of control where 0% means no effect). Conditions: NF-kB-bla ME-180 cells, beta-lactamase FRET ratio, 16 h; activation: stronger effect = higher value. An outline of the steps:
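NF-kB-bla ME-180 cells, 2,000/well; 23 nL compound or DMSO pinned; 16 hr, 37C/5% CO2; beta-lactamase FRET read-out.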

A short description of assay [14]: qHTS assay for environmental chemicals that activate the Aryl hydrocarbon Receptor (AhR) signaling pathway (AID 651777). Also: % of control where 0% means no effect; nearly all actives have a fitted effect of over 15% in size. Conditions: 1A2-DRE human hepatoma cells, luciferase, 24 h; activation: stronger effect = higher value. An outline of the steps:
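Reporter gene assay: hepatoma cells with DRE/CYP1A2-luciferase, 24 hr compound incubation at 37 C, 5% CO2, luminescence after One-Glo (30 min, RT).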

A short description of assay [15]: qHTS assay for small molecule agonists of the antioxidant response element (ARE) signaling pathway measured by Nrf2-dependant transcriptional activity - cell viability counter screen (AID 720653; active = well fitted curve in the direction sought with a large enough effect in the repeat runs; inconclusive = weak or mixed curves; inactive = no such curve, though single readings can be large; an effect the other way counts as inactive or inconclusive; also: % is scaled to controls: 0 for no effect and ±100 for the full control effect). Particulars: ARE-bla HepG2 viability, CellTiter-Glo ATP luminescence, 16 h; stronger effect = lower value. An outline of the steps:
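ARE-bla HepG2 cells treated with compounds for 16 h at 37C; this counter screen measures viability as intracellular ATP by CellTiter-Glo luminescence after 30 min at room temperature.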

Assay [16] can be described thus: qHTS assay for cell viability of the p53RE-bla HCT-116 cell line (AID 743292). Also: % is scaled to controls: 0 for no effect and ±100 for the full control effect; nearly all actives have a fitted effect of over 55% in size. In outline:
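ATP-based luminescence, 16 h compound exposure at 37 C, p53RE-bla HCT-116 cells at 4,000/well.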

Assay [17] concerns the target Nuclear receptor subfamily 1 group I member 2 (Rattus norvegicus) (UniProt Q9R1A7). The experiment in a line: qHTS assay for small molecule activators of the rat pregnane X receptor (rPXR) signaling pathway (AID 651751; call rule not given here; also: 0% is about no effect). Conditions: rPXR reporter cells, luciferase (One-Glo), 24 h.
Assay [18] deals with DNA dC->dU-editing enzyme APOBEC-3G (Homo sapiens) (UniProt Q9HC16). The experiment in a line: qHTS for inhibitors of Vif-A3G interactions: Validation (AID 588379). Also: 0% is about no effect. An outline of the steps:
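Yellow fluorescence (Ex 488, Em 500-530) of Vif-coexpressing HeLa A3G-eYFP cells, scanned by Acumen cytometer, reports blocked A3G degradation. Cells plated at 700/well overnight at 37 deg C before compound addition, then a further overnight compound incubation at 37 deg C.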

Assay [19] can be described thus: qHTS assay for small molecule agonists of the antioxidant response element (ARE) signaling pathway measured by Nrf2-dependant transcriptional activity (AID 720636; active = well fitted curve in the direction sought with a large enough effect in the repeat runs; inconclusive = weak or mixed curves; inactive = no such curve, though single readings can be large; an effect the other way counts as inactive or inconclusive;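 also: HepG2 cells with an ARE-driven luciferase reporter; % of control where 0% means no effect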). In outline:
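Nrf2-dependent transcription is measured in ARE-luc HepG2 cells: compound is applied for 16 hr at 37 C after a 6 hr attachment period, and luciferase activity is quantified by luminescence using ONE-Glo.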

The nature of assay [20]: qHTS assay for small molecule activators of the human pregnane X receptor (PXR) signaling pathway (AID 720659; call rule not given here; also: 0% is about no effect).

Values joined by “and” are separate entries in the source; they are usually repeats but may differ in a detail not shown here. Equal values may be shown once. Active and inactive are the calls of the source. Unless noted, calls follow the shape of the dose curve; as a rule, active = well fitted curve in the direction sought with a large enough effect; inconclusive = small, poorly fitted or top-dose-only effect, or another doubt; inactive = no such curve, though single readings can be large; an effect the other way counts as inactive or inconclusive.

Chain of Nuclear receptor subfamily 1 group I member 2 (Rattus norvegicus) (Q9R1A7 whole entry, looked up): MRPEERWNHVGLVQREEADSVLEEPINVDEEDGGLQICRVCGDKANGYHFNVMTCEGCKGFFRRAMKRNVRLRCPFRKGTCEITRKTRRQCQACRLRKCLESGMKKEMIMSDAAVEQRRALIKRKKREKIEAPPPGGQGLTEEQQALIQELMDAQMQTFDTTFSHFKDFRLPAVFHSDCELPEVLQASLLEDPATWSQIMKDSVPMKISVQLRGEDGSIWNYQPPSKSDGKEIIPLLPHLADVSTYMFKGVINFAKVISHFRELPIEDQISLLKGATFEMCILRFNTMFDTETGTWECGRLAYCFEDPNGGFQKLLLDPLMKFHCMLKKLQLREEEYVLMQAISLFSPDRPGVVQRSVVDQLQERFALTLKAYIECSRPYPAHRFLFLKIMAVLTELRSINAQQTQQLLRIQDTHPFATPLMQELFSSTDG
Chain of Peroxisome proliferator-activated receptor delta (Homo sapiens) (Q03181 whole entry, looked up): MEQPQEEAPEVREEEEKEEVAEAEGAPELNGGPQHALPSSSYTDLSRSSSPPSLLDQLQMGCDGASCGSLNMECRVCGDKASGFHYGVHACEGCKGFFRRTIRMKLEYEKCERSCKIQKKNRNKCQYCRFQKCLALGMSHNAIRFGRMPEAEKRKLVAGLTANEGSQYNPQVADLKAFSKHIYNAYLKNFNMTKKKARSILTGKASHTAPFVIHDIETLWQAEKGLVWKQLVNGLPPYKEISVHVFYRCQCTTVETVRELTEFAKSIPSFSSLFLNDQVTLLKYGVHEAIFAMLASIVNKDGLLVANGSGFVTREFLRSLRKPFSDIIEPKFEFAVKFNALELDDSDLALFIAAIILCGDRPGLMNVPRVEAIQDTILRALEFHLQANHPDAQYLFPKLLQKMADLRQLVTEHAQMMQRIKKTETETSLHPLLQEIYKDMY
Chain of Thyroid hormone receptor beta (Homo sapiens) (P10828 whole entry, looked up): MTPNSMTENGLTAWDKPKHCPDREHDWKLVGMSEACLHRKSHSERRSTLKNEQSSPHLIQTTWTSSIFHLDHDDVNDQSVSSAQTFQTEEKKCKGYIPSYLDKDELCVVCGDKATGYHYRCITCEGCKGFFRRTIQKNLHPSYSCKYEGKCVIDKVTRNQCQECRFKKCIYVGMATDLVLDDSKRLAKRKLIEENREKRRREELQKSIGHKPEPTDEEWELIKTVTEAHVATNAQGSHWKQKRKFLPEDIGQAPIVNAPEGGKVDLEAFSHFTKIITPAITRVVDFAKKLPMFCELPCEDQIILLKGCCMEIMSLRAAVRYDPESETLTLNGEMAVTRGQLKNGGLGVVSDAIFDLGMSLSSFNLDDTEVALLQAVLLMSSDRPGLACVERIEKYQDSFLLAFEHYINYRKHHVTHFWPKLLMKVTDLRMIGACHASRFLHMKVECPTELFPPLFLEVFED
Chain of DNA dC->dU-editing enzyme APOBEC-3G (Homo sapiens) (Q9HC16 whole entry, looked up): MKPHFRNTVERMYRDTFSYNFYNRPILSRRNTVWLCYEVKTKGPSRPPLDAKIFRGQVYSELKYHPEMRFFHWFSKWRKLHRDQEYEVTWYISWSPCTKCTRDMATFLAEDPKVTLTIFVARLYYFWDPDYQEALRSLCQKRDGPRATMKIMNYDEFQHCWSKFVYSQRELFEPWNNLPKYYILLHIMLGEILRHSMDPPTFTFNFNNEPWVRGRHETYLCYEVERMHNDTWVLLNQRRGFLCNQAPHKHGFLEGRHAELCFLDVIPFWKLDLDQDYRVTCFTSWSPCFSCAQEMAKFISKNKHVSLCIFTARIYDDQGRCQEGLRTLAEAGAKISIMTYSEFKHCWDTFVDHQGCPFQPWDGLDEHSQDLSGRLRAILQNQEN

Turning to `C#CCN(C)[C@@H](C)Cc1ccccc1`, the Potency result in [1] and in assay [2] was “inactive” each time.
Regarding `NC[C@H](O)c1ccc(O)cc1`, the Potency result in assay [3] and in assay [2] was “inactive” throughout.
Regarding `CC(C)N(CC[C@@](C(N)=O)(c1ccccc1)c1ccccn1)C(C)C`, the Potency entry in assay [1] is “inactive”. The Potency was 4.47 µM (active) and 3.98 µM (active) in assay [3]; 5.62 µM (active) and 6.31 µM (active) in assay [2].
For `CN1CC[C@]2(C)c3cc(O)ccc3N(C)[C@@H]12`, the Potency entry in assay [2] is “inactive”.
Turning to `COc1ccc(OC)c([C@H](O)[C@H](C)N)c1`, the Potency result in [1], in [3] and in assay [2] was “inactive” in each case.
For `CNC(=O)N(C)c1nnc(C(C)(C)C)s1`, the Potency entry in [4], in [5], in assay [7], in assay [11] and in assay [16] was “inactive” each time. Besides, the result in assay [6] and in [8] was inactive. Further, the max response is -11.1% in assay [9], 4.89% (inactive) in assay [15] and 4.69% (inactive) in assay [17]. Moreover, the activity change % (negative = inhibition) in assay [10] is -7.26% (inactive). Besides, the activation in assay [12] is -3.47% (inactive); in [13], -0.0908% (inactive); in assay [14], 3.03% (inactive).
Regarding `c1cncc([C@H]2CCCCN2)c1`, in assay [18], the outcome was inactive.
In the case of `CCCCCCCCCc1ccc(O)cc1`, the result in assay [6], in assay [8] and in assay [19] was inactive. In addition, the max response was -16.1% in [9]; -6.51% (inactive) and -5.9% (inactive) in [15]; -1.03% (inactive) and 0.419% (inactive) in assay [17]. Further, in assay [10], the activity change % (negative = inhibition) was 4.44% (inactive). Also, the Potency in assay [11] is 75 µM (active) and 30.6 µM (active). Also, the activation in assay [12] was -1.55% (inactive) and -0.009% (inactive); in assay [14], 10.9% (inactive) and 1.36% (inactive). Moreover, in assay [16], the Potency entry was “inactive”.
Turning to `O=C1C(Cl)=C(Cl)C(=O)C(Cl)=C1Cl`, the Potency in [4] was 25.1 µM [inconclusive] (active); in assay [11], 26.6 µM (active); in assay [12], 25.1 µM (active). Besides, in assay [17], the max response was -2.19% (inactive). Besides, the outcome in [20] was inactive.
With `COc1cc(N)c(Cl)cc1C(=O)N[C@@H]1CN2CCC1CC2`, the outcome in assay [18] was inactive.
As for `CNC(=O)Oc1ccccc1OC(C)C`, the Potency entry in assay [4], in [5], in assay [11] and in [16] was “inactive” each time. For the same compound, the outcome in [6], in assay [8], in [19] and in assay [20] was inactive. Also, the figures for the max response in assay [9], in [15] and in [17] were -6.53%, -4.9% (inactive) and -0.132% (inactive), respectively. In addition, in assay [10], the activity change % (negative = inhibition) was 16.1% (inactive). Moreover, the activation in assay [13] was -2.6% (inactive); in assay [14], -1.13% (inactive).
